IL-1B inflam inh = blocks inflammasome-driven IL-1 beta release; THP-1 LPS/ATP IL-1B secretion, AlphaLISA, 16 h; active compounds read low; activity change, % at 57.5 µM; 4.7% of 360,000 active; in the data active means activity change below about -50%; inconclusive means mostly about -30% to -49%
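Secreted IL-1B measured by AlphaLISA bead assay after 16 h compound exposure of THP-1 cells; compounds (final up to 57.5 uM) added 1 h before LPS (250 ng/mL) and ATP (1.25 mM) stimulation; lower signal means less secretion.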
DT40 TDP1 CPT = growth inhibition of DT40 Tdp1-/-;hTDP1 cells with camptothecin (screen for TDP1 inhibitors). Potency, µM (series often up to 46.2 µM), actives largely listed as inhibitors. AID 686979. chicken DT40 Tdp1-/-;hTDP1 cells + 20 nM CPT, ATP luminescence, 48 h. 12% of 420,000 active; further: nearly all actives have a fitted effect of over 55% in size
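Cell growth measured by CellTiter-Glo luminescence after a minimum 48 h, 37 C compound exposure with 20 nM CPT in Tdp1-knockout DT40 cells stably expressing hTDP1, seeded 400/well; qHTS titration format.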
ELG1 DNA repair = blocks ELG1-dependent DNA repair in HEK293T cells; HEK293T ELG1-luciferase reporter, luminescence, 16 h; DNA damage induced by 5-fluorouridine; Potency, µM (top dose mostly 46.1 µM), hits mostly inhibitors; 2.3% of 330,000 active; AID 504467; further: nearly all actives have a fitted effect of over 55% in size
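HEK293T cells expressing luciferase-tagged ELG1 (2,000/well) received 5-Fluorouridine plus compound or DMSO for 16 hr at 37 °C. Luciferase was read by ONE-Glo luminescence after 30 min at room temperature.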
HT1080-NT tox = kills 2HG-producing HT-1080-NT fibrosarcoma cells; HT-1080-NT fibrosarcoma viability, CellTiter-Glo ATP luminescence, 48 h; Potency, µM (series often up to 46.1 µM), usual class: cytotoxic; 1.6% of 360,000 active; AID 686970;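 further: NT is the 2HG producing partner of a matched IDH1 knockdown line; nearly all actives have a fitted effect of over 55% in size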
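Viability by CellTiter-Glo luminescence after 48 h compound exposure at 37C of HT-1080-NT cells (750/well, RPMI, 5% FBS). % activity scaled between DMSO wells and medium-only wells, then curve-fitted and categorized by curve class.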
HT1080 IDH1KD tx = kills HT-1080 cells with IDH1 knockdown. HT-1080 IDH1 knockdown viability, ATP luminescence, 48 h. 2% of 360,000 active. AID 686971. Potency, µM (highest dose often 46.1 µM), most hits filed as cytotoxic
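% activity derives from luminescence (CellTiter-Glo), normalised to DMSO and no-cell wells. HT-1080-IDH1KD cells, 750/well, had 48 h compound exposure at 37 °C.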
DT40 TDP1 no CPT = qHTS for Inhibitors of human tyrosyl-DNA phosphodiesterase 1 (TDP1): qHTS in cells in absence of CPT; DT40 Tdp1-/- hTDP1 cells, no CPT, ATP luminescence, 48 h; Potency, µM (highest dose often 46.2 µM), most hits filed as inhibitors; 15% of 420,000 active; further: nearly all actives have a fitted effect of over 55% in size
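Growth of hTDP1-complemented DT40 Tdp1-knockout cells is measured by ATP luminescence after at least 48 hr compound exposure at 37 °C, with DMSO substituting for the 20 nM CPT used in the parallel screen.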
A number is an active result; 0 = inactive; ? = inconclusive; - = no result shown; [ ] = another dose, or the depositor's remark. An excerpt weighted towards active compounds, which were near 19% of everything screened. Unless noted, the call rests on the fitted dose curve; in most records, active means well fitted curve in the direction sought with a large enough effect; inconclusive means small, poorly fitted or top-dose-only effect, or another doubt; inactive means no such curve, though single readings can be large; an effect the other way counts as inactive or inconclusive.

SMILES | IL-1B inflam inh | DT40 TDP1 CPT | ELG1 DNA repair | HT1080-NT tox | HT1080 IDH1KD tx | DT40 TDP1 no CPT
Cc1ccc(Nc2c(-c3c[nH]c4ccccc34)nc3ccccn23)cc1 | - | 13µM | - | - | - | 21µM
CNc1ncnc2c1ncn2[C@H]1CN(Cc2ccncc2)C[C@@H](CO)O1 | 0 | 0 | - | 0 | 0 | 0
CN(CCOc1ccc(Cl)cc1)C(=O)c1cccc(S(=O)(=O)N2CCN(c3ccccc3)CC2)c1 | 0 | 15µM | - | 0 | 0 | 6.5µM
CN(C)c1ncc2nc(CCc3ccccc3)c(=O)n(CCC#N)c2n1 | - | 0 | - | - | - | 0
CCN(CC)S(=O)(=O)c1ccc(N2CCOCC2)c(NC(=O)c2ccccc2)c1 | 0 | ? | ? | 0 | 0 | ?
Cc1cccc(N(CC(=O)NCCc2ccccc2)S(=O)(=O)c2ccccc2)c1C | - | 16µM | - | - | - | 18µM
CCOc1ccc(S(=O)(=O)N(C)CC(=O)NCc2ccco2)cc1 | 0 | 0 | 0 | 0 | 0 | 0
COc1ccc(S(=O)(=O)NCC2CCCO2)cc1NC(=O)c1ccccc1F (stereo unspecified) | 0 | 0 | 0 | ? | ? | 0
O=C(c1ccnc(-n2cnnn2)c1)N1CCOc2ccc(C(O)CCc3ccccc3)cc2C1 (stereo unspecified) | - | 0 | - | - | - | 0
Cc1ccc(C)c(N2CCN(CCCNC(=O)CCC(=O)N3CCOc4ccc(Cl)cc43)CC2)c1 | - | - | 0 | - | - | -
CC[C@H](CO)Oc1cc(NCc2ccc(Cl)c(Cl)c2)c2ncn(C(C)C)c2c1 | 0 | 16.4µM | ? | ? | 0 | ?
COc1cccc(/C=C2/Sc3ccc(C(=O)NCCCN4CCCC4)cc3NC2=O)c1 | 0 | 18µM | 0 | 0 | 0 | 21µM
COc1ccccc1Oc1ccc(S(=O)(=O)N2CCCCC2)cc1NC(=O)CCNC(C)=O | 0 | 0 | 0 | 0 | 0 | 0
CCOC(=O)Cn1nnnc1CN(Cc1ccccc1)Cc1cc2cc(CC)ccc2[nH]c1=O | -91.4 | 20.6µM | 0 | 0 | 0 | ?
COC(=O)/C=C/C(=O)N1CCN(c2ccccc2C)CC1 | -108 | ? | 0 | 0 | 0 | 16µM
Cc1ccc(C)c(Cn2c(=O)n(C(C)C)c(=O)c3oc4ccccc4c32)c1 | - | 0 | - | - | - | 0
Nc1nc(SCC(=O)Nc2cc(Cl)ccc2Cl)n[nH]1 | 0 | ? | 0 | 0 | 0 | ?
O=S(=O)(NCCN1CCOCC1)c1ccc(-c2ccc(S(=O)(=O)NCCN3CCOCC3)cc2)cc1 | 0 | 0 | 0 | 0 | 0 | 0
CC(=O)c1ccc(Sc2nnnn2-c2ccccc2)c([N+](=O)[O-])c1 | -100 | 2.6µM | 0 | 0 | ? | 2.3µM
COc1cc(OC)nc(Nc2nc(C(N)CCc3ccccc3)cs2)n1 (stereo unspecified) | ? | 26µM | - | 0 | ? | ?
COc1ccc(Cl)cc1NC(=O)NCC1CCN(Cc2cc(C)ccc2C)CC1 | -56 | ? | ? | ? | ? | ?
Cc1ccc2cc(CN(Cc3nnnn3C3CCCCC3)CC3CCCO3)c(=O)[nH]c2c1 (stereo unspecified) | 0 | 15µM | 0 | 0 | ? | 16µM
S=c1nccc(-c2ccc(Cl)cc2)[nH]1 | 0 | ? | ? | 0 | 0 | 20.6µM
COC(=O)c1ccc(COc2ccccc2/C=C/C(=O)c2ccc(OCC(=O)O)cc2)cc1 | -94 | ? | 0 | ? | ? | ?
CC1(C)CC(=O)C2=C(C1)Oc1ncn(Cc3ccco3)c(=N)c1C2c1ccccc1 (stereo unspecified) | 0 | 0 | ? | 0 | 0 | 0
SMILES | IL-1B inflam inh | DT40 TDP1 CPT | ELG1 DNA repair | HT1080-NT tox | HT1080 IDH1KD tx | DT40 TDP1 no CPT
CCn1c(SCc2c(F)cccc2Cl)nnc1-c1ccco1 | ? | ? | 0 | 0 | 0 | 18µM
O=C(Nc1cccc(C(F)(F)F)c1)Nc1ccc2nc([C@@H]3O[C@H](CO)[C@@H](O)[C@H](O)[C@H]3O)[nH]c2c1 | 0 | 0 | - | 0 | 0 | 0
CCCN1CCN(CCCNC(=O)Cn2nc(C)n3c(cc4cc(F)ccc43)c2=O)CC1 | 0 | 0 | 0 | 0 | 0 | 0
COC(=O)c1ccccc1OCCOCCOc1cccc2ccc(C)nc12 | 0 | ? | ? | ? | 0 | 23µM
COc1ccc(-n2nc(C(=O)NCC(=O)NC3CCCCC3)c3ccccc3c2=O)cc1 | 0 | 0 | ? | 0 | 0 | ?
COc1ccccc1-c1cc(C(=O)N/N=C/c2sccc2C)c2ccccc2n1 | 0 | 6.51µM | 11.6µM | 0 | 0 | 1.03µM
CCOC(=O)C(Cc1ccc(Cl)cc1Cl)c1ccno1 (stereo unspecified) | 0 | 0 | 0 | 0 | 0 | 0
Cc1cccc(Nc2ncc3c(n2)CC(c2ccco2)CC3=O)c1 (stereo unspecified) | ? | ? | 0 | ? | ? | 21µM
CC(=O)Nc1ccc(S(=O)(=O)N(C)CC(=O)N2CCN(C(=O)c3ccco3)CC2)cc1 | 0 | 0 | 0 | 0 | 0 | 0
Cc1oc(-c2cccc(NC(=O)c3ccccn3)c2)nc1CNC(=O)c1ccc(C(F)(F)F)cc1 | - | 0[9.04 µM] | - | - | - | 0
CC(=O)Nc1ccc(NC(=O)c2cc(-c3cc(C)cc(C)c3O)n[nH]2)cc1 | 0 | 12µM | 23µM | 0 | 0 | 16µM
CN(C)S(=O)(=O)c1cccc(NC(=O)c2ccccc2OCc2ccc(F)cc2)c1 | 0 | 15µM | 21µM | 0 | 0 | ?
COC(=O)[C@@]12C[C@@H](CC(=O)NCCC(C)C)C(=O)N(CCc3ccc(OC)c(OC)c3)C1=CCC(C)(C)C2 | - | ? | - | 0 | 0 | 21µM
COc1ccccc1-c1cc(NC=O)c2ncc(-c3cccc(C(=O)N(C)C)c3)n2c1 | 0 | ? | - | ? | ? | ?
CCC(CO)Oc1cc(NCc2ccc(Cl)cc2)c2ncn(C(C)C)c2c1 (stereo unspecified) | 0 | ? | 0 | 0 | 0 | ?
COc1ccc(CC(=O)NCCc2cnc[nH]2)cc1 | 0 | 0 | 0 | 0 | 0 | 0
CCC(CC)C(=O)Nc1ccc2nc(SCC(=O)N3CCc4ccccc43)sc2c1 | - | 4.6µM | - | - | - | 5.2µM
CCCCOc1cccc(C(=O)N(Cc2ccccc2)C2CCS(=O)(=O)C2)c1 (stereo unspecified) | 0 | 13µM | 0 | 0 | 0 | 15µM
CCn1c(SCC(=O)c2[nH]c(C)c(C(C)=O)c2C)nnc1-c1ccccc1 | 0 | 23µM | ? | 0 | 16µM | 26µM
Cc1ccc(NC(=O)CN2CCC(Cc3ccccc3)CC2)cc1S(=O)(=O)N(C)C | -54 | ? | ? | ? | ? | ?
COc1ccc(-n2nnnc2C(c2ccccc2)N2CCN(C/C=C/c3ccccc3)CC2)cc1 (stereo unspecified) | -55 | 21µM | - | ? | ? | ?
O=C(Cc1ccc(Cl)cc1)NCCc1ccc(F)cc1 | 0 | 0 | - | 0 | 0 | 0
Clc1ccc(-c2nn3c(-c4cccc(Cl)c4)nnc3s2)cc1 | - | - | 0 | - | - | -
O=C(Nc1ccccc1)N1CCCC(c2nc(-c3ccc(F)cc3)no2)C1 (stereo unspecified) | 0 | ? | 0 | 0 | 0 | 18µM
